# CYP2C19 activ – increases human CYP2C19 enzyme activity; P33261; recombinant CYP2C19, luciferin-H EGE luminescence; hits give high values; 0 = fully inhibited enzyme, 1 = untreated enzyme; activation factor at 5 µM; 96,000 tested, under 10 active;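 active = activation factor of at least 2 at 5 µM in the primary screen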;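 note: 0 = wells with 2.5 mM tranylcypromine and 1 = vehicle-only wells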
# Target sequence (P33261 whole entry, looked up): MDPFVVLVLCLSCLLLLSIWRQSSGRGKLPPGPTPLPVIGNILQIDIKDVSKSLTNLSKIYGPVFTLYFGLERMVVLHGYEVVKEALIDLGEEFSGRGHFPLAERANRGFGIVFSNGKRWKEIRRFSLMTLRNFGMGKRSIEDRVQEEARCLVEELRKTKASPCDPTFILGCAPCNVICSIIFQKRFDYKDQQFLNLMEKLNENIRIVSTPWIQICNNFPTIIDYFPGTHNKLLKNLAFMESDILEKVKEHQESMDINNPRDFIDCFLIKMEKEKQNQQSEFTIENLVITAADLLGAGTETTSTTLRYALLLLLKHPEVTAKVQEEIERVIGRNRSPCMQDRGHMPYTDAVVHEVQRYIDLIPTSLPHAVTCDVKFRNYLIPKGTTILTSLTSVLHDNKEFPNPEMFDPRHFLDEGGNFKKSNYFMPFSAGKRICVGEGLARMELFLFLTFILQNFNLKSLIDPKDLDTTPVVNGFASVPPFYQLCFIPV
# CYP2C19 inhib – human CYP2C19 inhibition; hit rate 21% among 96,000; inhibition, % at 5 µM; CYP2C19 Supersomes, luciferin-H EGE luminescence, 30 min;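 active = CYP2C19 inhibition above a set limit at 5 µM in the primary screen, cut at about 50% in these data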;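 note: plate controls were negative control wells for no effect and 2.5 mM tranylcypromine positive control for full effect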
# MRP1 act – MRP-1 activation. H69AR cells + doxorubicin, viability rescue, CellTiter-Glo. viability increase, % at 10 µM. hit rate 0.61% among 140,000;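 active = viability gain under doxorubicin at or above a set limit, the compound median plus 3 SD, cut at about 4.7% in these data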;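 note: MRP-1 overexpressing cells given doxorubicin 25 µM after compound pretreatment; 18-22 h compound pretreatment then 72 h with doxorubicin before readout; 0% = doxorubicin-only wells and 100% = vehicle-treated cells without doxorubicin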
# CYP2C9 act – CYP2C9 (human) activation; activation factor at 5 µM; P11712; AID 1024; recombinant CYP2C9, luciferin-H conversion, luminescence; hits give high values; factor 1 = untreated enzyme, 0 = blocked; hit rate 1.4% among 96,000;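 active = activation factor of 2 or more for CYP2C9 at a 5 µM dose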;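 note: 0 = sulfaphenazole-blocked wells and 1 = vehicle-only wells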
# CYP2C9 inhib – human CYP2C9 inhibition; P11712; CYP2C9 Supersomes, luciferin-H conversion, luminescence; inhibition, % at 5 µM; hit rate 20% among 96,000;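 active = blocking of liver enzyme CYP2C9 beyond about 50% at 5 µM, limit read from the data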
# MRP resist rev – reverses drug resistance mediated by MRP. H69AR cells + 2 uM doxorubicin, CellTiter-Glo, 72 h. differential viability (reversal), % at 10 µM. hit rate 0.04% among 85,000;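 active = viability drop by adding the cancer drug above about 55%, with treated viability meeting a 40% cutoff, limit read from the data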;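 note: viability without doxorubicin minus viability with 2 µM doxorubicin for each compound; larger differential means the compound sensitizes cells more to doxorubicin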
# Active calls of the source: *; . = no result given. Shown are actives, neighbours in structure and some others; about 21% of the full set was active somewhere.
SMILES,CYP2C19 activ,CYP2C19 inhib,MRP1 act,CYP2C9 act,CYP2C9 inhib,MRP resist rev
CC(C/C=N/NC(=O)COc1cc(Cl)ccc1Cl)c1ccccc1 (stereo not given),0.3,70.0*,-0.8,0.9,11.4,.
O=C(CN1N=C(c2ccc(Cl)cc2)CCC1=O)NCCN1CCc2ccccc2C1,.,.,-1.9,.,.,.
COc1c(/C=N/NC(N)=S)c(C)nn1-c1ccccc1,.,.,-2.7,.,.,.
N#Cc1nc(COc2cccc(Cl)c2)oc1NCc1ccncc1,0,100.0*,-5.8,0,99.7*,-4.5
CCCCn1c(SCC(=O)Nc2cc(C)on2)nc2ccsc2c1=O,1.1,-11.3,-2.9,0.9,9.4,1.8
COCC(=O)Nc1cc(Cl)c(OC)cc1OC,.,.,1.3,.,.,.
Cc1ccc(N2Cc3ccccc3OC(C)C2=O)cc1 (stereo not given),0,99.5*,-2.7,0.2,85.0*,-9.7
CCN(CC)C(=O)c1cccc(-c2ccc(OC)cc2)c1,0.3,68.9*,-0.7,0.6,44.6,12.4
Cc1cc(C)n(S(=O)(=O)/C=C/c2ccccc2)n1,0.3,73.9*,-4.5,1.2,-24.5,-0.4
O=C(Cn1cc(C(F)(F)F)cc(Cl)c1=O)Nc1cc(S(=O)(=O)N2CCOCC2)ccc1Cl,.,.,-1.3,.,.,.
O=C(COC(=O)CCSc1ccc(Cl)cc1)NCc1ccccc1Cl,.,.,-2.0,.,.,.
O=C(CN(Cc1ccc(F)cc1)C(=O)c1ccco1)NCc1ccc(F)cc1,0.2,83.4*,-2.6,0.7,26.4,.
Nc1c(-c2cccc(Cl)c2)cnn1-c1cccc(C(F)(F)F)c1,0.8,23.5,-0.6,1.3,-25.4,.
COc1ccc(-n2c(SCC(=O)NCc3ccco3)nc3c([nH]c4ccccc43)c2=O)cc1,1.1,-7.3,-2.8,1,-2.0,-4.0
CCCc1cc(N2CCN(c3ccccn3)CC2)n2nc(C)c(-c3ccccc3)c2n1,0.8,18.7,-0.8,0.5,53.6*,-6.7
CCN(CC)C(=O)Cn1nc(-c2ccccc2O)nc1SCC(=O)Nc1ccc(OC)cc1,0.5,49.9,-1.7,0.3,68.6*,-14.0
CCc1ccc(/C=N/NC(=O)C(=O)NCCCN2CCOCC2)cc1,.,.,0.9,.,.,.
Cc1nn(-c2ccccc2)c(Cl)c1/C=C(\CC(=O)O)c1nc2ccccc2s1,0.8,19.1,-0.4,0.3,74.3*,.
CCCC(=O)N1c2ccccc2C(=C2SC(C(=O)OC)=C(C(=O)OC)S2)C(=S)C1(C)C,.,.,-4.4,.,.,-48.8
Cc1cc(C)cc(N(CC(=O)NCc2ccco2)S(=O)(=O)c2c(C)noc2C)c1,0.2,81.9*,-3.0,0.3,67.3*,23.5
COc1cccc(C2=NN(C(=O)c3ccccc3)C(O)(C(F)(F)F)C2)c1 (stereo not given),0.1,88.8*,-1.8,0.1,92.4*,.
CCOC(=O)CSC1=C(C#N)C(c2ccccc2OCC)C(C(=O)OCC)C(=O)N1 (stereo not given),0,98.8*,-1.8,0.2,84.5*,17.1
O=C(NCCOC(=O)c1ccc(S(=O)(=O)N2CCOCC2)cc1)c1cccnc1,1,2.0,-0.6,0.8,23.0,13.6
Cc1ccc2[nH]c3c(c2c1)CN(C(=O)CN1CCN(Cc2ccc4c(c2)OCO4)CC1)CC3,0.4,62.4*,-2.4,0.4,62.2*,-4.1
Cc1cccc(CSc2nc3c(cc2C#N)CCC3)c1,.,.,-0.5,.,.,7.6
SMILES,CYP2C19 activ,CYP2C19 inhib,MRP1 act,CYP2C9 act,CYP2C9 inhib,MRP resist rev
NS(=O)(=O)c1ccc(N2N=C(c3ccccc3)CC2c2ccc(F)cc2)cc1 (stereo not given),0.7,31.3,2.0,0.1,90.4*,.
CCOC(=O)c1ccccc1NC(=O)c1c(O)c2ccccc2n(CC)c1=O,1.1,-5.3,0.1,0.9,8.7,-49.4
O=C(Nc1ccccc1C(=O)NCc1ccccc1)c1ccccc1,0.8,15.9,-0.6,0.5,54.1*,.
CCOC(=O)C1CCN(C(=O)c2cccnc2)CC1,0.7,29.0,-2.3,1,-1.9,8.1
CN=c1sc2ccccc2n1CC(O)COc1ccccc1 (stereo not given),0,96.1*,-1.2,0.3,70.6*,16.2
Cc1ccccc1N1CCN(c2ccc(NC(=O)C3CCCCC3C(=O)O)cc2)CC1 (stereo not given),.,.,-3.3,.,.,.
CN(C(=O)c1cnc(N2CCN(c3ncccn3)CC2)c2ccccc12)c1ccc(Cl)cc1,0.1,88.1*,-1.5,0.3,69.6*,-10.3
Cc1cc(Nc2ccccc2)n(-c2nc3ccccc3[nH]2)n1,0.8,22.7,4.0,0.3,69.2*,-35.0
COc1ccc(OCCOC(=O)c2cccs2)cc1,0.2,84.5*,0.8,0.3,72.9*,11.7
COc1ccccc1N1CCN(S(=O)(=O)c2ccc3nc(-c4ccccc4)[nH]c3c2)CC1,.,.,-1.0,.,.,.
CCOc1ccc(CNC(=O)C(CC)n2nc(C)n3c(cc4occc43)c2=O)cc1OC (stereo not given),0.8,19.7,0.1,0.3,74.9*,.
Cc1cccc(NC(=O)CCc2ccc(C)o2)c1,0.1,90.4*,-3.6,0.8,19.3,-2.5
Cc1ccc(N2C(=O)CC(Nc3ccccc3)C2=O)cc1 (stereo not given),0.5,53.4*,-0.1,0.9,9.1,41.9
C=CCSc1nc(C)c2cc(C)cc(C)c2n1,0.6,37.1,-1.3,0.8,16.2,23.5
Cc1cc(C)c[n+](-c2nc3ccccc3nc2C(=C=[N-])C#N)c1,1,-3.2,-0.6,0.9,10.4,.
N#CC1=C(N)N=C(SCc2ccccc2)C(C(N)=O)C12CCCCC2 (stereo not given),0.7,34.8,0.3,1,4.3,5.8
CCOC(=O)N1CCN(C(=O)c2cc(-n3cnnc3)ccc2Cl)CC1,1,2.4,-0.4,1.1,-7.3,3.3
CC1(C)CC(C(CCN(Cc2ccccc2)C(=O)c2ccco2)c2ccc(F)cc2)CCO1 (stereo not given),.,.,-5.1,.,.,.
NC/C(=N\O)c1ccc(Cl)cc1Cl,0.2,80.4*,1.2,0.5,52.4*,13.8
CN(c1ccccc1C(=O)Nc1ccc(S(=O)(=O)N2CCOCC2)cc1)S(C)(=O)=O,.,.,-2.1,.,.,.
O=C(c1sc2ccccc2c1Cl)N1CCN(c2ncccn2)CC1,.,.,-1.4,.,.,.
O=C(NCCCn1ccnc1)c1sc2cccc(F)c2c1Cl,0,96.5*,-1.8,0.1,90.8*,12.6
CCOC(=O)n1cc(-c2cnc(CNC(=O)C(C)(c3ccccc3)c3ccccc3)o2)c2ccccc21,.,.,-0.6,.,.,.
Cc1ccn2c(Nc3ccc4c(c3)OCO4)c(-c3ccccn3)nc2c1,.,.,-4.8,.,.,.
Cc1nonc1NC(=O)CSc1nc2cc(Cl)ccc2c2c1CCCC2,1.2,-20.1,-3.9,1.2,-16.9,-20.1
